rTrxR1 inhibitor: qHTS Assay for Inhibitors of Mammalian Selenoprotein Thioredoxin Reductase 1 (TrxR1): qHTS; AID 588453, 2011; Thioredoxin reductase 1, cytoplasmic (Rattus norvegicus), O89049; 390,000 compounds, 1% hits; Potency, µM (series often up to 114 µM), for inactives: at the top dose activity change, negative = inhibition, most hits filed as inhibitors; recombinant rTrxR1, NADPH fluorescence consumption, selenite substrate; also: nearly all actives have a fitted effect of over 65% in size
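Rat TrxR1 (90 nM in the dispensed reagent) was pre-reduced with 400 uM NADPH for 5 min at room temperature, then incubated with compound for 15 min. After 400 uM selenite was added, NADPH fluorescence (Ex 340/Em 450 nm) was followed for 8 min.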
TrxR1 substrate: qHTS Assay for Substrates of Mammalian Selenoprotein Thioredoxin Reductase 1 (TrxR1): qHTS; Thioredoxin reductase 1, cytoplasmic (Rattus norvegicus), O89049; purified TrxR1 substrate turnover, NADPH consumption readout; Potency, µM (top dose mostly 114 µM), inactives show at the highest dose activity change, negative = substrate turnover; 390,000 compounds, 0.01% hits; AID 588456, 2011; also: nearly all actives have a fitted effect of over 50% in size
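Rat TrxR1, dispensed at 90 nM, was prereduced with 400 uM NADPH (final) for 5 min at ~22 deg C, then incubated with compound 15 min before 400 uM selenite. A first-read NADPH fluorescence drop versus no-compound background flagged substrates.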
VDR inh: Inhibitors of the vitamin D receptor (VDR): qHTS; Vitamin D3 receptor (Homo sapiens), P11473; VDR-SRC2-3 peptide fluorescence polarization, 2 h; Potency, µM, without a hit: max response, negative = inhibition, actives largely listed as inhibitors; 400,000 compounds, 0.93% hits; AID 504847, 2011
Target sequence (P11473 whole entry, looked up): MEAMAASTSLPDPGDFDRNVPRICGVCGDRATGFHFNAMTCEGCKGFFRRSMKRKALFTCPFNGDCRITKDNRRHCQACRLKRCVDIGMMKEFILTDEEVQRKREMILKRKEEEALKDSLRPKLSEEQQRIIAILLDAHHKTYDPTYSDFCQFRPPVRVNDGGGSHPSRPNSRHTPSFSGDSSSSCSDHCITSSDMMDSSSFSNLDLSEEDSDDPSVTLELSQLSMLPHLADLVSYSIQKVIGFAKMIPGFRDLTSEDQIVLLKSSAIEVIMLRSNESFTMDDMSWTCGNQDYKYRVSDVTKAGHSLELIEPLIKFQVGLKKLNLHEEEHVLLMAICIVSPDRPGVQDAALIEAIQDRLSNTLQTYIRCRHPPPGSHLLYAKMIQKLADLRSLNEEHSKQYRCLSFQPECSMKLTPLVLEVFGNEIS
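Two reagent solutions held at 4 deg C in the dark were dispensed, compounds pinned at 23 nl, and the mixture incubated 2 h at room temperature. Read-out: fluorescence polarization of VDR–SRC2-3 peptide binding.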
Sfp PPTase inh: qHTS Assay for Inhibitors of Bacillus subtilis Sfp phosphopantetheinyl transferase (PPTase) | Biochemical Sfp PPTase activity, qHTS | 310,000 compounds, 3.5% hits | AID 1490, 2009 | Potency, µM, for inactives: largest response in the series, negative = inhibition, hits mostly inhibitors | 4'-phosphopantetheinyl transferase ffp (Bacillus subtilis), Q9F4F7;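 also: the enzyme is Sfp with the accession as filed and its product quenches rhodamine fluorescence; 0% = enzyme reaction without inhibitor and -100% = no enzyme wells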
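Step 1, compound plus 15 nM Sfp-PPTase, 15 min, room temperature. Step 2, add rhodamine-CoA (5 uM) and BHQ-2-YbbR (12.5 uM). Step 3, read 525/598 nm fluorescence at 0 and 30 min.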
PLK1 PBD block: qHTS for Inhibitors of PLK1-PDB (polo-like kinase 1 - polo-box domain): Primary Screen. Plk1 PBD binding of FITC phosphopeptide, fluorescence polarization. 360,000 compounds, 2.8% hits. Potency, µM, for the others: max response, negative = inhibition, usual class: inhibitors. AID 720504, 2013; also: series mostly up to about 57 µM; nearly all actives have a fitted effect of over 65% in size
mIDH1 inhibitor: qHTS for Inhibitors of mutant isocitrate dehydrogenase 1 (IDH1): qHTS; Isocitrate dehydrogenase [NADP] cytoplasmic (Homo sapiens), O75874; IDH1-R132H enzyme, NADPH consumption, diaphorase/resazurin fluorescence; Potency, µM (titrated, usually from 76.6 µM), without a hit: top-dose activity change, negative = inhibition, usual class: inhibitors; 390,000 compounds, 0.093% hits; AID 602179, 2012; also: nearly all actives have a fitted effect of over 65% in size
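IDH1-R132H (0.5 ug/mL dispensed) in pH 7.5 Tris buffer was preincubated 30 min with compound, then given a substrate mix of 0.016 mM NADPH and 2 mM alpha-KG for 80 min at room temperature; remaining NADPH was read by diaphorase/resazurin fluorescence.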
An asterisk follows results filed as active; ? = inconclusive; nt = not tested or not shown; [ ] = remark or other dose. Compounds with a hit are over-represented: about 5.2% of the library has one in this group of screens. Calls follow the shape of the dose curve; as a rule, active = well fitted curve in the direction sought with a large enough effect; inconclusive = small, poorly fitted or top-dose-only effect, or another doubt; inactive = no such curve, though single readings can be large; an effect the other way counts as inactive or inconclusive. Unless noted, % is scaled to controls: 0 for no effect and ±100 for the full control effect; potency is read from the fitted curve at half-maximal effect.

SMILES	rTrxR1 inhibitor	TrxR1 substrate	VDR inh	Sfp PPTase inh	PLK1 PBD block	mIDH1 inhibitor
CC(=O)Nc1ccc(NC(=O)CSc2ccc(-c3ccco3)nn2)cc1	?	21%	?	45µM*	-27%	10%
COc1ccc(C)c2sc(NC(=O)c3ccc(S(=O)(=O)N4CCOCC4)cc3)nc12	30%[57.1 µM]	4%[57.1 µM]	4%	nt	nt	-7%
CNC(=S)N1CCn2cccc2C1c1ccc(F)cc1 (stereo not drawn)	5%[57.1 µM]	-1%	1%	56µM*	-8%	2%
Cc1ccc(S(=O)(=O)N2[C@@H](c3cccc(Cl)c3)C(C(=O)O)=CC[C@H]2c2ccc(C(C)C)cc2)cc1	-11%	-10%	-21%	nt	21µM*	3%
CCC(Sc1nc(C)cc(C)n1)C(=O)Nc1cc(C)on1 (stereo not drawn)	16%	1%	10%	9%	-18%	11%
Cc1oc2ccc(O)c(CN3CCCC(C)C3)c2c1C(=O)Nc1ccccc1 (stereo not drawn)	24%	4%	7%	nt	nt	-12%
COc1ccccc1C=C1SC(=S)NC1=O	?	-23%	-28%	nt	27µM*	1%
CN(C)c1nc(N)c2ncc(=S)[nH]c2n1	?	7%[11.4 µM]	-10%	50µM*	4.7µM*	-1%
Cn1nnnc1SCC(=O)c1cccs1	?	-4%	?	45µM*	-20%	4%
C=CCSc1nccc(=O)[nH]1	1%[57.1 µM]	3%[57.1 µM]	?	10%	13µM*	2%
COc1ccc(C)cc1Nc1n[n+](-c2ccccc2)c(-c2cc([N+](=O)[O-])cc(OC)c2O)s1	25%	-2%	-18%	22µM*	8%	7%
Cc1cc(C)c2c(=O)cc(CSCC(=O)Nc3ccccc3Cl)[nH]c2c1	5%[57.1 µM]	0%[57.1 µM]	13%	nt	nt	17%
Cc1ccccc1OCC(O)Cn1c(Br)nc2c1c(=O)[nH]c(=O)n2C (stereo not drawn)	26%	5%	-3%	2%	1%	3%
Cc1ccccc1S(=O)(=O)N1C(c2ccc(Cl)c(Cl)c2)CC=C(C(=O)O)C1c1cccc(Br)c1 (stereo not drawn)	nt	nt	nt	nt	24µM*	nt
S=c1[nH]nc(C2CCCCC2)n1/N=C/c1cccc(Br)c1	5%[57.1 µM]	11%[57.1 µM]	2%	15%	-14%	4%
Cc1c(C(=O)O)sc(=S)n1-c1ccccc1	-1%	-16%	2%	24%	-9%	7%
O=C(Nc1cc(Cl)ccc1Cl)N1CCCC1	-9%	-6%	?	12%	8.4µM*	0%
O=C(Nc1ccccc1)C1Cc2c(-c3ccc4c(c3)OCO4)ccnc2O1 (stereo not drawn)	nt	nt	nt	nt	4%	nt
CN(C)c1cccc2c(S(=O)(=O)Nc3ccccn3)cccc12	2%	-1%	4%	3%	-2%	19%
Cc1ccc(NC(=S)c2ccc3ccccc3n2)c(C)c1	-2%	-2%	79µM*	22µM*	13µM*	1%
Cc1cc(C)n(CC(C)NC(=O)c2cc(COc3ccc(F)c(F)c3)on2)n1 (stereo not drawn)	-7%	-10%	-14%	14%	-4%	-4%
CC(C)c1ccc(S(=O)(=O)N2CCN(C(=S)NCc3ccco3)CC2)cc1	-14%	-3%	?	?	21µM*	2%
COc1ccc2c(CNCc3ccco3)c(C(=O)O)n(Cc3ccc(F)cc3Cl)c2c1	9%	1%	2%	nt	nt	9%
Cc1ccc(S(=O)(=O)C(CNC(=O)c2c(F)cccc2F)c2ccco2)cc1 (stereo not drawn)	10%[57.1 µM]	-4%[57.1 µM]	6%	nt	nt	13%
COc1cccc(C2CC(c3ccc(C)cc3)=NN2C(=O)c2ccccc2F)c1OC (stereo not drawn)	9%	-10%	-22%	-4%	-3%	-6%
SMILES	rTrxR1 inhibitor	TrxR1 substrate	VDR inh	Sfp PPTase inh	PLK1 PBD block	mIDH1 inhibitor
CN(C)/[N+]([O-])=N/Oc1cc(ON=[N+]([O-])N2CCN(c3ncccn3)CC2)c([N+](=O)[O-])cc1[N+](=O)[O-]	?	-16%	-25%	50µM*	nt	nt
COc1cc(NC(=O)c2ccccn2)cc(OC)c1OC	2%	-1%	?	-18%	6.7µM*	13%
Cc1noc(NS(=O)(=O)c2cccc3c(N(C)C)cccc23)c1C	nt	nt	25µM*	50µM*	nt	nt
C=COC(=O)/C=C/C	nt	nt	-2%	16%	nt	nt
CCOC(=O)C1=C(COC(=O)CCOc2ccccc2)NC(=O)NC1C (stereo not drawn)	0%	-3%	30%	nt	-6%	9%
O=C(CN1C(=O)/C(=C/c2ccco2)SC1=S)NC1CCS(=O)(=O)C1 (stereo not drawn)	?	-6%	-12%	25µM*	30µM*	5%
O=C(O)C1Nc2c(O)cccc2C2C=CCC12 (stereo not drawn)	35µM*	-8%	14%	-19%	27µM*	4%
O=C(CSc1cccc[n+]1[O-])c1cc2ccccc2o1	-15%	3%	-3%	?	27µM*	-6%
Cc1ccc(S(=O)(=O)N2[C@@H](c3ccccc3)C(C(=O)O)=CC[C@H]2c2ccc(Cl)c(Cl)c2)cc1	10%[57.1 µM]	9%[57.1 µM]	?	nt	?	-15%
CCCCOc1ccc(C(=O)NNC(=S)NC(=O)CC)cc1	-29%	-9%	?	-5%	-11%	4%
COc1ccc2c(c1)nc(SCC(=O)c1cccs1)n2C	-3%	4%	-23%	89µM*	-24%	13%
CCCCCC(O)/C=C/C=O (stereo not drawn)	nt	nt	?	5%	nt	nt
CC(=O)N1N=C(c2ccco2)CC1c1cccs1 (stereo not drawn)	?	5%	-12%	?	-5%	-1%
O=C(/C=C/c1ccccc1)OCCN1C(=O)c2ccccc2C1=O	15%	6%[57.1 µM]	7%	-4%	0%	3%
Cc1ccc(-c2csc(NC(=O)Cc3ccc(F)cc3)n2)o1	-38%	7%[57.1 µM]	?	13µM*	24µM*	0%
O=[N+]([O-])c1ccc(O)c(/C=N/Nc2ccccc2Cl)c1	12%[57.1 µM]	3%[57.1 µM]	11%	8%	27µM*	3%
CC1CN(C(c2ccco2)c2sc3ncnn3c2O)CC(C)O1 (stereo not drawn)	-12%[57.1 µM]	0%[57.1 µM]	-21%	40µM*	-7%	0%

Bioassay records: PubChem BioAssay, National Center for Advancing Translational Sciences (NCATS)
